Results as given in the supplement of paper PMC8183993.
Structures can show the parent of a compound that is named as a salt. ± gives the standard deviation of the averaged measurements. In all, about 3,200 compounds were measured (“nuclei count (viability) relative to DMSO”: median about 99, lowest 2% from about 16 on). The full list was thinned out, with the lowest values kept by preference.

System: U2OS
Experiment: nuclei count (viability) relative to DMSO (% of DMSO); higher = more viable cells
Settings: 10 µM; 24 h
Experimental: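 Primary image-based screen in U2OS cells: compounds at 10 uM for 24 h, then a 1 h o-propargyl-puromycin (OPP) pulse, click labelling, and high-throughput microscopy. Mean cytoplasmic OPP intensity and nuclei count were normalised to DMSO wells within each plate (DMSO = 100) and averaged over triplicate plates.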

Going from `Oc1ccc2c3c1O[C@H]1c4[nH]c5c(c4C[C@@]4(O)[C@@H](C2)N(CC2CC2)CC[C@]314)C[C@@]1(O)[C@H]2Cc3ccc(O)c4c3[C@@]1(CCN2CC1CC1)[C@H]5O4` [nor-Binaltorphimine dihydrochloride] to `O=C1/C(=C/c2ccccc2)C[C@@]2(O)[C@H]3Cc4ccc(O)c5c4[C@@]2(CCN3CC2CC2)[C@H]1O5` [BNTX maleate], the nuclei count falls from 99.1 to 3.38.

Going from `O=C1CC[C@@]2(O)[C@H]3Cc4ccc(O)c5c4[C@@]2(CCN3CC2CC2)[C@H]1O5` [Naltrexone hydrochloride dihydrate] to `CC(C)(O)[C@H]1O[C@H]2CC[C@@]3(C)[C@@](O)(CC[C@H]4Cc5c([nH]c6ccccc56)[C@@]43C)C2=CC1=O` [Paxilline], the nuclei count falls from 105 to 91.2 ± 11.

First: CC(=O)O[C@H]1CC[C@@]2(C)C(=CC[C@@H]3[C@@H]2CC[C@]2(C)C(=O)CC[C@@H]32)C1 [Dehydroisoandosterone 3-acetate]
Second: CCN(CC)CCO[C@H]1CC[C@@]2(C)C(=CC[C@@H]3[C@@H]2CC[C@]2(C)C(=O)CC[C@@H]32)C1
The nuclei count of the first is lower: 96.3 for the first, 97 for the second.

Compared with `C[C@@H]1CC[C@@]2(OC1)O[C@H]1C[C@H]3[C@@H]4CC=C5C[C@@H](O[C@@H]6O[C@H](CO)[C@@H](O[C@@H]7O[C@@H](C)[C@H](O)[C@@H](O)[C@H]7O)[C@H](O)[C@H]6O[C@@H]6O[C@@H](C)[C@H](O)[C@@H](O)[C@H]6O)CC[C@]5(C)[C@H]4CC[C@]3(C)[C@H]1[C@@H]2C` [Dioscin (Collettiside III)], `CCN1C[C@]2(COC(=O)c3ccccc3N3C(=O)C[C@H](C)C3=O)CC[C@H](OC)[C@@]34[C@@H]5C[C@H]6[C@H](OC)[C@@H]5[C@](O)(C[C@@H]6OC)[C@](O)([C@@H](OC)[C@H]23)[C@@H]14` [Methyllycaconitine citrate] is higher in nuclei count: 9.01 for the first, 109 for the second.

Going from `CO[C@@H]1[C@H](OC(=O)NC(=O)CCl)CC[C@]2(CO2)[C@H]1[C@@]1(C)O[C@@H]1CC=C(C)C` to `COc1ccc(C[C@H]2NC[C@H](O)[C@H]2OC(C)=O)cc1` [Anisomycin], the nuclei count falls from 92.6 to 12.5 ± 8.3.

First: Cc1onc(O)c1C[C@H](N)C(=O)O
Second: C[CH2][Hg][S]c1ccccc1C(=O)[O-].[Na+] [Thimerosal]
The nuclei count of the first is higher: 102 for the first, 5.97 for the second.

`CCC(=O)CCCCC[C@@H]1NC(=O)[C@H]2CCCCN2C(=O)[C@H]([C@@H](C)CC)NC(=O)[C@H](Cc2cn(OC)c3ccccc23)NC1=O` [Apicidin] and `O=C1NC(=O)c2c1c1c3ccccc3n3c1c1c2c2ccccc2n1[C@H]1CC[C@@H]3O1` are within error of each other in nuclei count: 54.1 ± 37 for the first, 60.9 for the second.

Compared with `CN(C(=O)Cc1ccccc1)C(CN1CCCC1)c1ccccc1` (stereo unspecified) [N-MPPP Hydrochloride], `O=C(CCCN1CCC2(CC1)C(=O)N(Cc1cccc(F)c1)CN2c1ccccc1)c1ccc(F)cc1` [3'-Fluorobenzylspiperone maleate] is lower in nuclei count: 87.9 for the first, 29.4 for the second.

First: CN[C@@H]1C[C@H]2O[C@@](C)([C@@H]1OC)n1c3ccccc3c3c4c(c5c6ccccc6n2c5c31)C(=O)NC4 [Staurosporine]
Second: O=C1CN=C(c2cccc(Br)c2)c2oc3ccccc3c2N1
The nuclei count of the first is lower: 10.1 for the first, 78.5 for the second.

Going from `Clc1ccccc1C(c1ccccc1)(c1ccccc1)n1cccn1` to `CC12NC(Cc3ccccc31)c1ccccc12` (single isomer, unassigned; (+)) [(+)-MK 801 maleate], the nuclei count falls from 102 to 94.2.

Compared with `CC(C)(c1ccc(OCC2CO2)cc1)c1ccc(OCC2CO2)cc1` (stereo unspecified), `CC(C)(Cc1c[nH]c2ccc(Cl)cc12)NCCOc1ccccc1OCC1CC1` is lower in nuclei count: 86.6 ± 6.1 for the first, 11.3 for the second.

First: CC(=O)N1CC[N+](C)(C)CC1 [4-Acetyl-1,1-dimethylpiperazinium iodide]
Second: CC1(C)CCCC(C)(C)N1[O]
The nuclei count of the first is higher: 103 for the first, 91.7 for the second.

Compared with `COc1cc([C@@H]2c3cc4c(cc3[C@H](O)[C@H]3COC(=O)[C@H]23)OCO4)cc(OC)c1OC` [Podophyllotoxin], `COc1cc2c(cc1O)C(CCc1ccc(Cl)cc1)N(C)CC2` (stereo unspecified) is higher in nuclei count: 15.6 for the first, 104 for the second.

Compared with `CC(C(=O)OC1CC2CCC(C1)N2C)c1ccc(Br)cc1` (stereo unspecified) [PG-9 maleate], `CC(C)n1cnc2c(C(=O)N[C@H]3CN4CCC3CC4)cc(Cl)cc21` is lower in nuclei count: 98.8 for the first, 96.2 for the second.

First: O=C1Nc2cc(Cl)c(Cl)cc2N2CCNCC12 (stereo unspecified)
Second: COc1ccc(C(=O)c2c(C)n(CCN3CCOCC3)c3cc(I)ccc23)cc1
The nuclei count of the first is higher: 95.9 for the first, 80 for the second.

Going from `CCCCC/C=C\C/C=C\C/C=C\C/C=C\CCCC(=O)Nc1ccc(O)cc1` to `N#CC(C#N)=Cc1ccc(O)cc1` [Tyrphostin 8], the nuclei count rises from 97 to 102.

Compared with `CC(=O)C1=C(O)[C@@H]2[C@H]3c4c[nH]c5cccc(c45)C[C@H]3C(C)(C)N2C1=O` [Cyclopiazonic Acid], `CN1C(=O)[C@]23CC4=CC=C[C@H](O)[C@H]4N2C(=O)[C@@]1(CO)SS3` [Gliotoxin] is lower in nuclei count: 90.3 for the first, 36 for the second.

Compared with `CC(=O)C1=C(O)[C@@H]2[C@H]3c4c[nH]c5cccc(c45)C[C@H]3C(C)(C)N2C1=O` [Cyclopiazonic acid], `Cc1ccc(C[N+](C)(C)C)o1` [5-Methylfurmethiodide] is higher in nuclei count: 75.5 for the first, 91.6 for the second.
